Assay results taken from PubChem BioAssay AID540333 (Southern Research Specialized Biocontainment Screening …, 2011).
The campaign covered roughly 10,000 compounds. About 320 (3.2%) were called active. Rule as the data show it: active = CPE inhibition mostly above about 9.1% (no sharp cut-off); inactive = mostly below about 7.2%. The sample as a whole holds a higher share of actives than the screen did.

Test: antivirals protecting cells from dengue CPE – CPE readout, HTS (AID 540333)
Settings: Dengue virus CPE inhibition in host cells, at 20 µM; hits give high values

SMILES | CPE inhibition
COC(=O)N(NC(=O)C(O)(c1ccccc1)c1ccccc1)c1ccc(C)cc1 | 61.4% (active)
COc1cccc(NC(=O)CN(C)C(=O)COc2ccc3ccccc3c2)c1 | 0.135% (inactive)
N=C(N)SCc1nc2ccccc2c(=O)n1-c1ccccc1 | inactive
CCOC(=O)c1c(CSc2ccc(C)cc2)oc2ccc(O)cc12 | 20.7% (active)
CC(C)c1ccc(S(=O)(=O)N2CCN(C(=S)NCc3ccco3)CC2)cc1 | 13.8% (active)
S=c1[nH]nc(COc2ccccc2)n1/N=C/c1cccs1 | inactive
COc1ccccc1OCCn1cc(/C=C(\C#N)C(=O)NCc2cccs2)c2ccccc21 | 2.51% (inactive)
O=S(=O)(/N=C(/Nc1ccccn1)c1ccc(Cl)cc1)c1ccc(Cl)cc1 | 0.025% (inactive)
CN(CC(=O)Nc1ccc(F)cc1)c1ccc(S(=O)(=O)N2CCCCC2)cc1[N+](=O)[O-] | 2.78% (inactive)
Cc1nnc(SCC(=O)NC(C)(C)C)n1C1CCCCC1 | inactive
CC(C)CC(NC(=O)c1ccc(Cl)cc1)C(=O)OCc1cc([N+](=O)[O-])cc2c1OCOC2 (stereo not given) | 1.44% (inactive)
O=S(=O)(NC1CCCCC1Oc1ccccc1)c1ccccc1 (stereo not given) | 3.28% (inactive)
Cc1ccc2c([N+](=O)[O-])cccc2n1 | inactive
O=C(COC(=O)/C(=C/c1cccs1)c1cccs1)NC(c1ccccc1)c1ccccc1 | 17.2% (active)
COC(=O)c1ccccc1NC(=S)N(Cc1ccc2c(c1)OCO2)Cc1cc2cc(C)ccc2[nH]c1=O | 21.6% (active)
COc1ccccc1NC(c1cccnc1)c1ccc2cccnc2c1O (stereo not given) | 0.795% (inactive)
N#C/C(=C\c1ccc(OC(=O)c2ccc(Br)s2)cc1)c1nc2ccccc2[nH]1 | 8.02% (inactive)
COc1ccc(-c2csc3ncnc(Oc4ccc5c(C)cc(=O)oc5c4)c23)cc1 | inactive
CCC(=O)N1N=C(c2ccc(C)o2)CC1c1ccc(Br)cc1 (stereo not given) | inactive
O=C(/C=C\Nc1ccc(Br)cc1)c1cccnc1 | 0.09% (inactive)
Cc1ccc(CN2CCc3c(OCc4ccc(F)cc4)cccc3C2=O)cc1 | 23.2% (active)
CC1(C(=O)NC(=S)N(Cc2ccccc2)c2ccccn2)CC1(Cl)Cl (stereo not given) | 0.075% (inactive)
CC(C)OC(=O)/C(=C/c1ccc(Br)cc1)NC(=O)c1ccco1 | inactive
CC12CCC(C(=O)N(c3ccc(Cl)cc3)C1=O)C2(C)C (stereo not given) | inactive

SMILES | CPE inhibition
C=CCc1ccc(OCCOc2cccc3cccnc23)c(OC)c1 | 1.16% (inactive)
COc1cc(C(=O)NNC(=S)NC(=O)c2ccc(Cl)cc2)cc(OC)c1OC | 2.02% (inactive)
COc1ccc(-c2nn(-c3ccccc3)cc2/C=C(\C#N)S(=O)(=O)c2ccccc2)cc1OC | 0.055% (inactive)
Cc1cccc(OCCC(=O)Nc2ccc(C)c(S(=O)(=O)N3CCCCC3)c2)c1 | 16.7% (active)
Cc1ccc(S(=O)(=O)N(C)Cc2ccc(C(=O)N/N=C/c3ccc(OC(F)F)cc3OC(F)F)cc2)cc1 | 2.12% (inactive)
CC12CCC(C(=O)N(NC(=O)c3cccnc3)C1=O)C2(C)C (stereo not given) | 2.09% (inactive)
CCOC(=O)[C@H]1[C@H]2COc3ccccc3[C@@H]2N2C(=O)c3cc(C)ccc3NC(=O)[C@@]12C | 0.17% (inactive)
Cc1ccc(NC(=O)COC(=O)c2ccccc2Nc2ccccc2)cc1 | 1.36% (inactive)
Cc1cccc(OCCCC(=O)Nc2ccc(N(C)C)cc2)c1 | 0.66% (inactive)
O=C(NCCc1nc2ccccc2[nH]1)/C(=C/c1ccc2c(c1)OCO2)NC(=O)c1ccccc1 | inactive
COc1ccc(NC(=O)CN2C(=O)C(c3ccccc3)=NC23CCCCCC3)cc1OC | 0.935% (inactive)
CC(C)CC1Nc2ncnc(N3CCN(c4ccccn4)CC3)c2N(Cc2ccc(Cl)cc2)C1=O (stereo not given) | 9.66% (active)
O=C(c1cccc(NS(=O)(=O)c2ccc(F)c(F)c2)c1)N1CCN(C(c2ccccc2)c2ccccc2)CC1 | 39.5% (active)
CCOC(=O)c1ccc(NC(=O)c2c(N)n(Cc3ccccc3)c(=O)[nH]c2=O)cc1 | inactive
CCOC(=O)c1c(NC(=O)c2ccccc2N(C)S(=O)(=O)c2ccccc2)sc2c1CCCC2 | 0.225% (inactive)
CSc1sc(C)cc1/C=N/O | inactive
CN(CC(=O)Nc1ccc(S(=O)(=O)N2CCCC2)cc1)Cc1ccc(Cl)cc1 | 0.055% (inactive)
CCN1C(=O)[C@@H]2[C@@H](c3ccc(-c4ccc(Cl)c(Cl)c4)cc3)N3CCC[C@@]3(C(=O)OC)[C@@H]2C1=O | 3.61% (inactive)
O=C(CSc1ccc(Cl)cc1)Nc1cccc(-c2nnc(-c3ccco3)o2)c1 | 0.905% (inactive)
Cc1ccccc1NC(=O)CSc1nc(N)c2c3c(sc2n1)CSC(C)(C)C3 | 15.7% (active)
CCOc1ccccc1N(CC(=O)Nc1ccc(S(=O)(=O)N2CCOCC2)cc1)S(=O)(=O)c1ccc(Cl)cc1 | 0.98% (inactive)
O=C(/C=C/c1ccco1)NC(=S)Nc1nc(-c2ccc(Cl)cc2)cs1 | 1.57% (inactive)
COc1cc(C)c(S(=O)(=O)N2CCN=C2c2ccccc2)cc1C | inactive
Cc1ccc(C)c(OCC(=O)Nc2ccc(S(=O)(=O)Nc3ccccn3)cc2)c1 | 0.235% (inactive)

SMILES | CPE inhibition
COC(=O)Cn1c(C(=O)N2CCCC2)cc2c1C[C@H]1CN(C(=O)c3ccccc3)[C@@](Cc3ccc(F)cc3)(C(=O)OC)[C@@H]21 | 0.235% (inactive)
O=C(COC(=O)/C=C/c1ccc(OC(F)F)cc1)NCc1cccs1 | 0.315% (inactive)
O=C(NC(=S)Nc1nc2c(s1)CCCC2)c1ccccc1 | 0.705% (inactive)
O=C1CC(N2C(=O)/C(=C/C=C/c3ccccc3)SC2=S)C(=O)N1c1ccccc1 (stereo not given) | 9.17% (active)
COc1cc2cc(CCOC(=O)c3ccco3)oc(=O)c2cc1OC | 0.275% (inactive)
O=C(Nc1cccc(Cl)c1)c1ccc(F)c(S(=O)(=O)NCc2cccs2)c1 | 11.8% (active)
S=C(Nc1ccc(Oc2ccc(NC(=S)NC3CCCCC3)cc2)cc1)NC1CCCCC1 | 25.8% (active)
Cc1ccccc1NC(=S)NCC(c1cccnc1)N1CCOCC1 (stereo not given) | inactive
Cc1ccc(C)c(Nc2ncnc(N)c2[N+](=O)[O-])c1 | 6.21% (inactive)
CCn1cc([N+](=O)[O-])c(C(=O)Nc2ccn(C34CC5CC(CC(C5)C3)C4)n2)n1 | 0.05% (inactive)
O=C1NC(c2ccc(-c3ccccc3[N+](=O)[O-])o2)C(C(=O)c2ccc(F)cc2)C(O)(C(F)(F)F)N1 (stereo not given) | 23.4% (active)
c1ccc(NCc2nc3ccccc3n2CCOc2ccccc2)cc1 | 0.715% (inactive)
CCOc1ccccc1NC(=S)N(Cc1cc2ccc(C)cc2[nH]c1=O)CC1CCCN1CC (stereo not given) | inactive
CC1(OC(=O)C2CCCC2)C(=O)C=C2C=C3CCCCN3C=C2C1=O (stereo not given) | inactive
O=C(N/N=C/c1cccc(O)c1)c1ccc(COc2ccccc2Br)cc1 | 3.17% (inactive)
Cc1ccc(O)c(-c2cc(C(=O)Nc3ccc(S(=O)(=O)Nc4nc(C)cc(C)n4)cc3)[nH]n2)c1 | inactive
N#C/C(=C\c1cn(Cc2cccc(F)c2)c2ccccc12)C(=O)NCc1ccco1 | 0.23% (inactive)
COc1cc(NC(=O)COC(=O)/C=C/c2ccccc2Cl)cc(OC)c1 | 22.1% (active)
CN(C)c1ccc(P(=O)(Nc2ccccc2)N2CCOCC2)c(NC(=O)c2cccs2)c1 (stereo not given) | 2.15% (inactive)
CCCCNC(=O)c1onc(CSc2ccc(F)c(F)c2)c1C(=O)NCCCC | 11.5% (active)
Cc1ccc(-n2c(C)cc(/C=N\NC(=O)CC(=O)NC(C)C)c2C)cc1 | inactive
Cc1ccc(-c2cc3c(n2-c2ccc(C(=O)O)cc2)CCCC3=O)cc1 | inactive
CC1(c2nnc(Cc3ccccc3)o2)CC(c2ccccc2F)=NO1 (stereo not given) | inactive
CCOc1ccc(S(=O)(=O)N2CCN(C(=S)NCc3ccco3)CC2)cc1 | 0.65% (inactive)

SMILES | CPE inhibition
Cc1ccc(-c2nn(-c3ccccc3)cc2/C=C/C(=O)Nc2nccs2)cc1 | 3.35% (inactive)
O=C(C[n+]1cc(-c2ccccc2)n2c1CCC2)N1c2ccccc2Sc2ccccc21 | 2.94% (inactive)
O=C(Nc1cc(Cl)ccc1Cl)c1ccc(-c2ccccc2)cc1 | inactive
CCOc1ccc(Oc2c(/C=N/NC(=O)COc3ccccc3OC)c(C)nn2-c2ccccc2)cc1 | inactive
Cc1ccccc1Nc1nc(N)nc(COC(=O)c2ccc(O)cc2)n1 | inactive
Cc1ccc(/C=N/NS(=O)(=O)c2ccc([N+](=O)[O-])cc2)o1 | inactive
O=C(CCN1C(=O)c2ccccc2C1=O)C1=NN[C@@H]2C(=O)N(c3cccc(F)c3)C(=O)[C@H]12 | 1.32% (inactive)
COc1cc(/C=C2/C(=O)NN(c3cccc(C)c3)C2=O)ccc1OC(=O)c1ccco1 | 8.68% (inactive)
COc1cc(C(=O)NCC(c2cccs2)N(C)C)cc(Cl)c1OC(C)C (stereo not given) | 0.015% (inactive)
CCn1cc([N+](=O)[O-])c(C(=O)N2N=C(c3ccc(OC)cc3OC)CC2c2ccccc2O)n1 (stereo not given) | 0.7% (inactive)
COc1ccc(-n2c(SCc3ccc([N+](=O)[O-])cc3)nnc2-c2ccc(C)cc2)cc1 | 11.5% (inactive)
O=C(c1cccc(S(=O)(=O)N2CCc3ccccc3C2)c1)N1CCN(c2ccccc2)CC1 | 3% (inactive)
O=C(CNc1cccc(C(F)(F)F)c1)N/N=C/c1cccc(Br)c1 | 9% (active)
Cc1cc(C)cc(NC(=O)C(OC(=O)c2ccc([N+](=O)[O-])o2)c2ccccc2)c1 (stereo not given) | 0.445% (inactive)
CCOc1ccc(/C=C2\SC(N3CCc4ccccc4C3)=NC2=O)cc1 | 17.6% (active)
CC1CN(CC(=O)Nc2ccccc2Sc2ccccc2)CC(C)O1 (stereo not given) | 0.145% (inactive)
CC(C)CC(=O)NC(c1ccccc1Cl)c1c(O)ccc2ccccc12 (stereo not given) | 69% (active)
C[C@]12C(=O)N(c3ccc(C(F)(F)F)cc3)C(=O)N1[C@H]1c3ccccc3OC[C@@H]1[C@H]2c1ccccc1 | 11.2% (inactive)
Cc1ccc(-c2nnc3ccc(SCC(=O)N4CCCc5ccccc54)nn23)cc1 | inactive
CCOc1cc(C2Nc3ccccc3C(=O)N2c2ccccc2)c(Br)cc1OCC(=O)O (stereo not given) | inactive
CNC(=S)N(Cc1cccs1)Cc1cc2cc(OC)ccc2[nH]c1=O | inactive
CC(C)(C)NC(=O)C(c1c[nH]c2ccccc12)N(C(=O)Cn1nnc(-c2ccc(Cl)cc2)n1)c1ccccc1F (stereo not given) | 17.2% (active)
CCn1c(O)c(N=NC(=O)c2ccc(CSc3nncn3C)cc2)c2ccccc21 | inactive
